In the library only some 19% were active in any assay of this set; here they are far more common.
TDP1 cell CPT = qHTS for Inhibitors of human tyrosyl-DNA phosphodiesterase 1 (TDP1): qHTS in cells in presence of CPT. 12% of 420,000 active. Potency, µM (series often up to 46.2 µM), for inactives: at the top dose activity change, negative = growth inhibition, actives largely listed as inhibitors. chicken DT40 Tdp1-/-;hTDP1 cells + 20 nM CPT, ATP luminescence, 48 h; also: potency is read from the fitted curve at half-maximal effect; nearly all actives have a fitted effect of over 55% in size
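Cell growth measured by CellTiter-Glo luminescence after a minimum 48 h, 37 C compound exposure with 20 nM CPT in Tdp1-knockout DT40 cells stably expressing hTDP1, seeded 400/well; qHTS titration format.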
IL-1B inflam inh = qHTS for Inhibitors of Inflammasome Signaling: IL-1-beta AlphaLISA Primary Screen. activity change, % at 57.5 µM. AID 743279, 2014. 4.7% of 360,000 active. THP-1 LPS/ATP IL-1B secretion, AlphaLISA, 16 h; active compounds read low; in the data active = activity change below about -50%; inconclusive = mostly about -30% to -49%
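Secreted IL-1B measured by AlphaLISA bead assay after 16 h compound exposure of THP-1 cells; compounds (final up to 57.5 uM) added 1 h before LPS (250 ng/mL) and ATP (1.25 mM) stimulation; lower signal means less secretion.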
HT1080NT lethal = qHTS for induction of synthetic lethality in tumor cells producing 2HG: qHTS for the HT-1080-NT fibrosarcoma cell line | HT-1080-NT fibrosarcoma viability, CellTiter-Glo ATP luminescence, 48 h | Potency, µM (titrated, usually from 46.1 µM), for the others: at the highest dose activity, negative = less viability, usual class: cytotoxic | 1.6% of 360,000 active | AID 686970, 2013;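 also: NT is the 2HG producing partner of a matched IDH1 knockdown line; potency is read from the fitted curve at half-maximal effect; 0% = DMSO-treated cells and -100% = media-only wells without cells; nearly all actives have a fitted effect of over 55% in size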
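Toxicity toward the 2HG-producing NT line was scored as %Activity, normalised to DMSO and no-cell wells, from CellTiter-Glo luminescence after 48 hours' treatment.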
TDP1 cell noCPT = qHTS for Inhibitors of human tyrosyl-DNA phosphodiesterase 1 (TDP1): qHTS in cells in absence of CPT; DT40 Tdp1-/- hTDP1 cells, no CPT, ATP luminescence, 48 h; Potency, µM (doses to about 46.2 µM), inactives show at the highest dose activity change, negative = growth inhibition, actives largely listed as inhibitors; 15% of 420,000 active; also: potency is read from the fitted curve at half-maximal effect; nearly all actives have a fitted effect of over 55% in size
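Compound effects on proliferation are scored in DT40 Tdp1-/-;hTDP1 cells in the absence of CPT. ATP levels (CellTiter-Glo luminescence) are recorded after a ≥48 hr, 37 °C incubation.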
ELG1 DNA repair = qHTS screen for small molecules that inhibit ELG1-dependent DNA repair in human embryonic kidney (HEK293T) cells expressing luciferase-tagged ELG1; 2.3% of 330,000 active; Potency, µM (highest dose often 46.1 µM), for inactives: at the highest dose activity change, negative = inhibition, most hits filed as inhibitors; AID 504467, 2011; HEK293T ELG1-luciferase reporter, luminescence, 16 h; DNA damage induced by 5-fluorouridine; also: potency is read from the fitted curve at half-maximal effect; nearly all actives have a fitted effect of over 55% in size
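DMSO vehicle served as the neutral condition. Each well held 2,000 cells given 5-fluorouridine plus compound; after 16 hr at 37 °C/5% CO2, ONE-Glo was added and luciferase measured 30 min later.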
HT1080 IDH1KD tx = qHTS for induction of synthetic lethality in tumor cells producing 2HG: qHTS for the HT-1080-IDH1KD cell line | 2% of 360,000 active | HT-1080 IDH1 knockdown viability, ATP luminescence, 48 h | AID 686971, 2013 | Potency, µM (top dose mostly 46.1 µM), for the others: at the highest dose activity, negative = toxicity, hits mostly cytotoxic;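 also: potency is read from the fitted curve at half-maximal effect; 0% = DMSO wells and -100% = cell-free medium wells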
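IDH1KD HT-1080 cells, 750/well, RPMI + 5% FBS; compound pinned after 2 h settling; 48 h, 37 °C; CellTiter-Glo luminescence; % activity normalised to DMSO and no-cell wells; curves fitted, classed by r2 and efficacy.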
The depositor's hits bear a star; i = inactive; ? = inconclusive; / = no result given; [ ] = remark or other dose. Unless noted, calls follow the shape of the dose curve; as a rule, active = well fitted curve in the direction sought with a large enough effect; inconclusive = small, poorly fitted or top-dose-only effect, or another doubt; inactive = no such curve, though single readings can be large; an effect the other way counts as inactive or inconclusive. Unless noted, % is scaled to controls: 0 for no effect and ±100 for the full control effect.

SMILES	TDP1 cell CPT	IL-1B inflam inh	HT1080NT lethal	TDP1 cell noCPT	ELG1 DNA repair	HT1080 IDH1KD tx
Cc1ccc(N2C(=O)SC(Cc3ccccc3)C2=O)cc1 (stereo unspecified)	?	1.6	2.3%	?	5.5%	2.0%
CCOC(=O)c1ccccc1NC(=O)CN(c1ccccc1)S(=O)(=O)c1ccc(OCC)cc1	23.1µM*	/	/	14.6µM*	/	/
Cc1ccc(NC(=O)C(C)Sc2nc(-c3ccccc3)c(C#N)c(=O)[nH]2)c(C)c1 (stereo unspecified)	-2.1%	/	/	1.7%	/	/
COc1ncccc1C(=O)N1CCCC(C(=O)Nc2cccc(-c3ccc(F)cc3)c2)C1 (stereo unspecified)	20.6µM*	3.5	-5.5%	11.6µM*	/	-9.5%
CC1=C(C(=O)N(C(C)C)C(C)C)CC(CC(=O)NCCCCc2ccccc2)C(=O)N1Cc1ccc(F)cc1 (stereo unspecified)	?	-56.0*	?	?	/	?
CCOc1ccccc1C1NC(=O)c2ccccc2O1 (stereo unspecified)	2.9%	30.5	12.1%	-20.2%	0.0%	12.8%
CCOC(=O)C1C(=O)CC(C)(O)C(C(=O)OCC)C1c1ccco1 (stereo unspecified)	18.4µM*	7.3	-0.8%	20.6µM*	7.1%	-6.2%
COc1ccc(CN(C)C(=O)C2CSC3(C)CCC(=O)N23)cc1 (stereo unspecified)	-21.1%	5.4	4.5%	-17.4%	14.8%	4.0%
Cc1ccc(CN(Cc2ccco2)C(=O)c2cccc(C)c2)cc1	14.6µM*	/	/	16.4µM*	/	/
O=C(NCc1ccccc1Cl)C1CCCN(c2ncnc3onc(-c4ccc(F)cc4)c23)C1 (stereo unspecified)	?	/	/	16.4µM*	/	/
Cc1cc(=O)oc2cc(NC(=O)CCOc3ccccc3)ccc12	19.2%	-5.3	-2.8%	-23.2%	18.6%	-2.9%
Cc1ccc(C(=O)NC2CC3CCCC(C2)N3C(=S)NCc2ccco2)cc1 (stereo unspecified)	-5.8%	-20.8	-7.4%	-1.3%	?	-2.6%
Cc1[nH]c2ccccc2c1/C=N/Nc1nc(N2CCCCC2)nc(N2CCCCC2)n1	?	i	-10.3%	?	-2.1%	-0.2%
Cc1cc(-c2cc(N)n(-c3ccccc3)n2)c(C)n1C1CCCC1	29.1µM*	-12.1	?	?	?	0.0%
CC(C)(C)c1ccc(C(=O)N2CCN(Cc3cc(=O)n4nc(-c5ccccc5F)sc4n3)CC2)cc1	3.8%	/	/	-0.9%	/	/
O=C(Cn1c(=O)n(Cc2ccc3c(c2)OCO3)c(=O)c2oc3ccccc3c21)Nc1ccccc1F	-21.3%	/	/	-16.5%	/	/
CCC(=O)c1ccc(OCC(=O)OCC(=O)N2c3ccccc3CC2C)cc1 (stereo unspecified)	11.6%	31.2	1.1%	-5.7%	?	6.8%
CCn1cc(CNC(=O)c2cc(-c3ccccc3OC)nc3ccccc23)c(C)n1	?	-11.0	-9.9%	14.6µM*	-18.2%	-1.2%
COc1ccc(/C=N/NS(=O)(=O)c2ccc(F)cc2)cc1CN1CCSCC1	?	23.8	5.9%	-20.1%	-13.2%	1.4%
N#Cc1c(NCCN)nc(-c2ccco2)c2c1CCCC2	?	-104.8*	?	?	?	?
OCCCNc1cc(-c2ccccc2)nc2cc(-c3ccc(F)cc3)nn12	8.2µM*	-90.5*	?	5.17µM*	?	?
NC(=O)C1CC2(C1)CC(C(N)=O)C2 (stereo unspecified)	-5.3%	-3.1	-2.4%	-3.1%	/	-2.1%
Cc1cc2c3c([nH]c2cc1S(=O)(=O)N1CCC2(CC1)OCCO2)CCCC3=O	?	10.1	-23.1%	?	?	-15.5%
Cc1cccc(C(=O)O/N=C(\N)CS(=O)(=O)c2ccccc2)c1	-12.1%	21.5	9.2%	13.7%	13.5%	7.7%
CCc1ccccc1NC(=O)c1ccc(-n2c(C)ccc2C)cc1	?	-83.2*	?	?	-29.4%	?
SMILES	TDP1 cell CPT	IL-1B inflam inh	HT1080NT lethal	TDP1 cell noCPT	ELG1 DNA repair	HT1080 IDH1KD tx
CCCc1nc2ccccc2c(C(=O)OCC(=O)Nc2ccc(S(=O)(=O)N3CCOCC3)cc2)c1CC	16.4µM*	-66.7*	?	16.4µM*	20.6µM*	10µM*
C=CCN1CCc2cc(O)c(O)cc2[C@H](c2ccccc2)C1	?	/	/	26.6µM*	/	/
NC(=O)c1ccc(N=Nc2c(O)c3ccccc3[nH]c2=O)cc1	/	/	/	/	7.1%	/
Cc1ccc(C2=NN(C(=O)C3CCCO3)C(c3ccco3)C2)cc1 (stereo unspecified)	-14.6%	?	4.7%	?	-8.4%	3.5%
Cc1ccc(CNCCCSc2nc(C)cc(C)n2)cc1	?	?	-9.6%	?	-17.8%	-8.4%
Cc1ccc([N+](=O)[O-])c(OCCCN2CCC(Cc3ccccc3)CC2)c1	20.6µM*	-60.3*	?	20.6µM*	/	?
Brc1ccc(-c2nnc(-c3ccccc3)c(N3CCSCC3)n2)cc1	?	-0.7	-12.5%	25.9µM*	?	-9.8%
COc1ccc(-c2cn3nc(N4CCCC(C(=O)Nc5cc(C)ccc5C)C4)sc3n2)cc1 (stereo unspecified)	23.1µM*	/	/	16.4µM*	/	/
Cc1ccc(NS(=O)(=O)c2c(C)nc3sc(C)c(C)n3c2=O)cc1F	11.6µM*	/	/	14.6µM*	/	/
CCNC(=O)C1(C)CCCN(Cc2ccc(-c3ccccc3)o2)C1 (stereo unspecified)	23.1µM*	-25.1	7.9%	23.1µM*	/	-11.4%
CCc1ccc(NC(=O)CSc2nc(C)cs2)cc1	-22.5%	-5.8	-5.3%	?	/	-5.9%
CCN(CC)c1ccc(/C=N/NC(=S)NC)c(O)c1	0.731µM*	90.9	-18.4%	0.517µM*	?	-16.6%
COc1cccc(-c2cc3nc(C)cc(N4CCN(C(=O)c5ccoc5)CC4)n3n2)c1	?	18.4	2.8%	20.6µM*	/	-7.8%
Cc1cc(C)c(NC(=O)Cn2nnc(C(=O)NCc3ccc4c(c3)OCO4)c2N)c(C)c1	-8.8%	30.7	0.3%	19.4%	?	-11.6%
C=CCNC(=S)N1CCN(c2ncc(C(F)(F)F)cc2Cl)CC1	?	-66.7*	-8.8%	?	?	-10.6%
Cc1cccc(C)c1-n1nnnc1C(c1ccnc2ccccc12)N1CCN(C(=O)OC(C)(C)C)CC1 (stereo unspecified)	-0.1%	6.1	4.7%	0.7%	/	2.6%
O=C(O)c1ccc(-c2ccc(Cl)cc2Cl)o1	-0.8%	-9.5	0.8%	-2.1%	25.9%	0.1%
